Test results published in PubChem BioAssay AID1159580 (chemical genetic matrix, 2015).
In all, about 5,500 compounds went through this assay and about 2,000 (36%) were called active. Inconclusive results (about 18%) are left out. Cut-off read from the data, not from the text of the source: active = normalized growth mostly below about 0.91 (no sharp cut-off); inconclusive = no clear call, values can overlap the other calls; inactive = mostly above about 0.92. Some of the results follow.

Assay: chemical genetic growth profiling, strain panel (AID 1159580);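 note: tested at 20 µM; growth read once vehicle control cultures reached saturation at 30 °C; 1 = growth at the plate median or of vehicle wells; lower values mean less growth of the strain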
Details: S. cerevisiae deletion strains, growth OD

Measured: normalized growth

O=c1c(O)c(-c2ccc(O)c(O)c2)oc2c(O[C@@H]3O[C@H](CO)[C@H](O)[C@@H](O)[C@H]3O)c(O)cc(O)c12
inactive: locus YAL021C, strain ccr4, stronger effect = lower value 1.01 | locus YAL026C, strain drs2, stronger effect = lower value 1.03 | locus YAL030W, strain snc1, stronger effect = lower value 1.01 | locus YBL061C, strain skt5, stronger effect = lower value 1.01 | locus YBR009C, strain hhf1, stronger effect = lower value 1.02 | locus YBR023C, strain chs3, stronger effect = lower value 1.03 | locus YBR171W, strain sec66, stronger effect = lower value 1.02 | locus YBR231C, strain swc5, stronger effect = lower value 1.01 | locus YBR279W, strain paf1, stronger effect = lower value 1.01 | locus YCL011C, strain gbp2, stronger effect = lower value 1.03 | locus YCL016C, strain dcc1, stronger effect = lower value 1.02 | locus YCL061C, strain MRC1, stronger effect = lower value 1 | locus YCL069W, strain vba3, stronger effect = lower value 1.03 | locus YCR088W, strain abp1, stronger effect = lower value 1 | locus YDL005C, strain med2, stronger effect = lower value 1 | locus YDL040C, strain nat1, stronger effect = lower value 1.01 | locus YDR001C, strain nth1, stronger effect = lower value 1.02 | locus YDR069C, strain doa4, stronger effect = lower value 1.03 | locus YDR137W, strain rgp1, stronger effect = lower value 0.988 | locus YDR159W, strain sac3, stronger effect = lower value 0.997 | locus YDR195W, strain ref2 0.965 | locus YDR297W, strain sur2, stronger effect = lower value 1.03 | locus YDR334W, strain swr1, stronger effect = lower value 1.02 | locus YDR335W, strain msn5, stronger effect = lower value 1.02 | locus YDR392W, strain spt3, stronger effect = lower value 0.978 | locus YEL003W, strain gim4, stronger effect = lower value 1.02 | locus YEL037C, strain rad23, stronger effect = lower value 1.01 | locus YEL061C, strain CIN8 (second series), stronger effect = lower value 1.03 | locus YER015W, strain faa2, stronger effect = lower value 1 | locus YER016W, strain bim1, stronger effect = lower value 1.01 | locus YER111C, strain swi4, stronger effect = lower value 1.01 | locus YER155C, strain BEM2 (second series), stronger effect = lower value 1.04 | locus YFR010W, strain ubp6, stronger effect = lower value 1.01 | locus YGL167C, strain pmr1, stronger effect = lower value 1.02 | locus YGL173C, strain kem1, stronger effect = lower value 1.02 | locus YGL227W, strain vid30, stronger effect = lower value 0.999 | locus YGL240W, strain doc1, stronger effect = lower value 1.01 | locus YGL253W, strain hxk2, stronger effect = lower value 1.02 | locus YHR013C, strain ard1, stronger effect = lower value 1.02 | locus YHR027C, strain rpn1, stronger effect = lower value 0.998 | locus YHR030C, strain SLT2, stronger effect = lower value 0.895 | locus YHR079C, strain IRE1, stronger effect = lower value 0.886 | locus YHR142W, strain chs7, stronger effect = lower value 1.04 | locus YJL092W, strain hpr5, stronger effect = lower value 1.01 | locus YJL095W, strain BCK1 (second series), stronger effect = lower value 1.01 | locus YJL095W, strain BCK1, stronger effect = lower value 0.895 | locus YJL115W, strain asf1, stronger effect = lower value 1 | locus YJL129C, strain trk1, stronger effect = lower value 1 | locus YJL154C, strain vps35, stronger effect = lower value 1.02 | locus YJL164C, strain tpk1, stronger effect = lower value 1.03 | locus YJL166W, strain qcr8, stronger effect = lower value 1.04 | locus YJL187C, strain SWE1, stronger effect = lower value 1.03 | locus YJR066W, strain TOR1, stronger effect = lower value 0.914 | locus YKL160W, strain elf1, stronger effect = lower value 1 | locus YKR026C, strain gcn3, stronger effect = lower value 1.01 | locus YKR091W, strain srl3, stronger effect = lower value 1.02 | locus YLL001W, strain dnm1, stronger effect = lower value 0.989 | locus YLL026W, stronger effect = lower value 1.01 | locus YLL041C, strain sdh2, stronger effect = lower value 1.02 | locus YLR027C, strain aat2, stronger effect = lower value 1.03 | locus YLR221C, strain rsa3, stronger effect = lower value 1 | locus YLR258W, strain gsy2, stronger effect = lower value 1.01 | locus YLR262C, strain YPT6 (second series), stronger effect = lower value 1.06 | locus YLR320W, strain mms22, stronger effect = lower value 1.01 | locus YLR342W, strain FKS1, stronger effect = lower value 1.02 | locus YLR357W, strain rsc2, stronger effect = lower value 0.988 | locus YLR370C, strain arc18, stronger effect = lower value 1.02 | locus YLR384C, strain iki3, stronger effect = lower value 1 | locus YML120C, strain ndi1, stronger effect = lower value 1.01 | locus YMR058W, strain fet3, stronger effect = lower value 1.01 | locus YMR125W, strain sto1, stronger effect = lower value 1 | locus YMR129W, stronger effect = lower value 1.01 | locus YMR205C, strain PFK2, stronger effect = lower value 1.02 | locus YMR231W, strain pep5, stronger effect = lower value 1 | locus YNL071W, strain lat1, stronger effect = lower value 1.03 | locus YNL183C, strain NPR1, stronger effect = lower value 0.913 | locus YNL209W, strain ssb2, stronger effect = lower value 1.02 | locus YNL248C, strain rpa49, stronger effect = lower value 0.988 | locus YNL322C, strain KRE1 (second series), stronger effect = lower value 1 | locus YNR049C, strain mso1, stronger effect = lower value 1.02 | locus YOR001W, strain rrp6, stronger effect = lower value 1.01 | locus YOR070C, strain gyp1, stronger effect = lower value 1.01 | locus YOR080W, strain dia2, stronger effect = lower value 1.01 | locus YOR083W, strain WHI5, stronger effect = lower value 1.03 | locus YOR106W, strain vam3, stronger effect = lower value 1.01 | locus YOR231W, strain MKK1, stronger effect = lower value 0.91 | locus YOR265W, strain rbl2, stronger effect = lower value 1.04 | locus YOR270C, strain vph1, stronger effect = lower value 1.11 | locus YOR290C, strain snf2, stronger effect = lower value 1.03 | locus YPL051W, strain arl3, stronger effect = lower value 1.01 | locus YPL078C, strain atp4, stronger effect = lower value 1.01 | locus YPL106C, strain sse1, stronger effect = lower value 0.971 | locus YPL240C, strain hsp82, stronger effect = lower value 1.02 | locus YPL256C, strain CLN2, stronger effect = lower value 0.868
active: locus YLR113W, strain HOG1, stronger effect = lower value 0.834
